Assay outcomes (PubChem BioAssay)
Rows were chosen to be rich in hits. Some 1.8% of all compounds tested hit in one or more screens of this group.
ABCB6 inh MLPCN – human ABCB6 transporter inhibition. AID 602162. fluorescence ratio to DMSO, % at 10 µM. 360,000 compounds, 0.19% hits. K562-ABCB6 porphyrin accumulation, flow cytometry, 1 h; active compounds read low;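 active = fluorescence ratio to DMSO below 75%, the collection mean minus 3 SD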;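 note: signal is porphyrin accumulated inside mitochondria; 100% equals median channel fluorescence of DMSO control wells; lower ratio means ABCB6 inhibition with less porphyrin fluorescence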
Target sequence (Q9NP58 whole entry, looked up): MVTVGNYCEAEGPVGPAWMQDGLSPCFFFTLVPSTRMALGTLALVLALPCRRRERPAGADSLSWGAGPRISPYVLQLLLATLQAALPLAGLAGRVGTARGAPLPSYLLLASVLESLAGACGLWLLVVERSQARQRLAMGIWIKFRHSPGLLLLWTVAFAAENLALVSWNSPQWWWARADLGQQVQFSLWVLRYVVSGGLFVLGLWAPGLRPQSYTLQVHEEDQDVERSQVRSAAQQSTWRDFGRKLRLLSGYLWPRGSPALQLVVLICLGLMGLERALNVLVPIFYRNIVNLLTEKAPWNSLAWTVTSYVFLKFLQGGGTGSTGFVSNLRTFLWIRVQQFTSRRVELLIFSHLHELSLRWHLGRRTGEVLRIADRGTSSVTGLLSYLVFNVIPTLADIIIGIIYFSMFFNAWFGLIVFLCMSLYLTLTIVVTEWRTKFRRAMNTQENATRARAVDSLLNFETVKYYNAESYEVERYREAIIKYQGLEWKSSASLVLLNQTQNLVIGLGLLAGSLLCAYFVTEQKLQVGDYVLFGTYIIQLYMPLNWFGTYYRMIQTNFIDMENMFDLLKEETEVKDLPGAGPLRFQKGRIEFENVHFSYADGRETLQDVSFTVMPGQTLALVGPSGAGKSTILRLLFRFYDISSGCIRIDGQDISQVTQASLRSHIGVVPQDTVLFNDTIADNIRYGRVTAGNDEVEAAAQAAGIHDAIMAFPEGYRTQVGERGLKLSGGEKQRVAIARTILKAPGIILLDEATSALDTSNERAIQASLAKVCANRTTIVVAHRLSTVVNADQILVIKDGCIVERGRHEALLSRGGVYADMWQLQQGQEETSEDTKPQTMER
Granule exo inh – lytic granule exocytosis inhibition. TALL-104 LAMP-1 surface exposure, flow cytometry; cells stimulated with thapsigargin and PMA. 360,000 compounds, 0.66% hits. inhibition, % at 10 µM. AID 651702;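 active = inhibition above about 55%, limit read from the data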
Myeloid diff MLP – myeloid differentiation induction. ER-HoxA9 myeloid progenitors, lysozyme-GFP differentiation, flow cytometry. calls only at 10 µM. 360,000 compounds, 1% hits. AID 624256;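 active = normalized GFP-positive differentiation at or above the plate's own cutoff, the solvent-only control mean plus 3 SD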;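 note: cells exposed to compound for four days before flow analysis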
Granule exo CP1 – blocks lytic granule exocytosis | AID 651954 | 1,500 compounds, 11% hits | inhibition, % at 10 µM | TALL-104 cells, LAMP-1 externalization, flow cytometry; stimulated with PMA plus thapsigargin | shares compounds with Granule exo inh; in the data active = inhibition above about 60%;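 note: 0% = stimulated vehicle wells and 100% = unstimulated wells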
Numbers without * were called inactive; i = inactive; ? = inconclusive; nt = no result shown.

SMILES	ABCB6 inh MLPCN	Granule exo inh	Myeloid diff MLP	Granule exo CP1
N#Cc1c(Nc2ccccc2Cl)s[nH]c1=O	96	78*	i	95*
Cc1ccc(C(c2nnnn2Cc2cccs2)N2CCN(Cc3ccc4c(c3)OCO4)CC2)cc1 (stereo unspecified)	96	60*	i	9
Cc1cc(-c2ccccc2)nc2cc(C(=O)N(Cc3ccccc3)Cc3ccccc3)nn12	104	80*	i	-2
C=CCCC(=O)N1C[C@H]2CON(C)[C@H]2C[C@H]1c1cccc(Oc2ccccc2)c1	95	-3	i	nt
CS(=O)(=O)Cc1cccc(C(=O)NC2CCSc3ccccc32)c1 (stereo unspecified)	103	-9	?	nt
c1ccc2c(CN3CCOCC3)c3ccccc3c(CN3CCOCC3)c2c1	101	-3	i	nt
Cc1cc(OCCCC(=O)Nc2cccc(-n3cnnn3)c2)ccc1Cl	98	66*	i	-12
CCOc1ccc(NC(=O)CN(C)C(=O)c2cn3ccccc3n2)cc1OCC	98	2	i	nt
COc1ccc(NC(=O)CN(C)C(=O)c2cn(-c3ccccc3)nc2-c2cccnc2)cc1	105	6	i	nt
CCCc1cc(=O)oc2cc(OCC(=O)NCCCN3CCOCC3)ccc12	96	-5	i	nt
Cc1ccc(-c2cc(C(=O)Nc3cccc(S(=O)(=O)N(C)C)c3)c3ccccc3n2)o1	96	66*	i	-12
O=C(NCCCN1CCCC1=O)c1sc2ccccc2c1Cl	95	0	i	nt
Cc1ccc2c3c(cccc13)-c1ccccc1C2=O	98	97*	i	77*
COc1ccc(C(C(=O)NCc2ccccc2)N(C(=O)c2snc(C(N)=O)c2N)c2ccccc2OC)cc1 (stereo unspecified)	97	65*	i	-5
COc1ccc(Nc2nc(-c3sc(C)nc3C)cs2)cc1	95	82*	nt	1
COc1ccccc1NC(=O)CSc1nc2sc(C)c(C)c2c(=O)n1C	100	60*	i	-14
Cc1cccc([C@@H]2[C@@H]3C(=O)N(Cc4ccccc4)C(=O)[C@@H]3[C@]3(Cc4ccc(Cl)cc4)C(=O)N(c4ccc(Br)cc4)C(=O)N23)c1	96	3	i	nt
O=C1N/C(=C/c2ccc(N3CCOCC3)o2)C(=O)N1c1ccccc1	105	-1	?	nt
S=C1Nc2ccccc2CS1	96	2	i	nt
O=C(Nc1cc([N+](=O)[O-])ccc1N1CCCC1)c1ccco1	94	-1	i	nt
COc1cc(C(=O)OCC(=O)NC2CCCC2)cc(OC)c1OC	98	0	i	nt
CCCCCCN1C[C@H](n2cc(-c3ccc(F)cc3)nn2)[C@@H](O)C[C@@H]1c1ccc(Cl)cc1	96	58*	i	35
COc1ccc(CCNC(=O)c2ccc(Cl)cc2)cc1	101	6	i	nt
CCOCCCNC(=O)c1ccc(/C=C2\Oc3ccccc3N(C)C2=O)cc1	98	6	i	nt
CCCCCCn1c(-c2cccs2)n[nH]c1=S	97	-2	i	nt
SMILES	ABCB6 inh MLPCN	Granule exo inh	Myeloid diff MLP	Granule exo CP1
CCN1C[C@@H]2[C@@H]3C(=O)N(C)C(=O)[C@@H]3[C@](C)(C1=O)N2C(=O)c1ccc(Cl)c(Cl)c1	100	-7	i	nt
COc1ccc(NC(=O)C2Cc3c(-c4cccc(C(N)=O)c4)ccnc3O2)cc1 (stereo unspecified)	98	2	i	nt
COc1ccccc1NC(=O)c1ccccc1Oc1ccccc1	99	68*	i	-1
COc1cccc(-c2nc(NC3CCCC3)c3ccccc3n2)c1O	104	78*	i	0
c1ccc(CN2CCN(c3nc(NCc4ccco4)c4ccccc4n3)CC2)cc1	103	67*	i	30
CCCCCCCn1c2c(c(=N)c3ccccc31)CCC2	97	71*	nt	-9
Cc1cc(C)cc(Oc2nc3ccccn3c(=O)c2/C=C(\C#N)C(=O)NC2CCS(=O)(=O)C2)c1 (stereo unspecified)	102	10	i	nt
O=C(Nc1cccc2nsnc12)c1ccc(-c2cccc(Cl)c2)o1	126	92*	nt	-6
O=c1cnnc(Nc2ccc(F)cc2)[nH]1	96	5	i	nt
CN1/C(=C\C(=O)C(F)F)C(C)(C)c2ccccc21	96	0	i	nt
COc1ccc(CNC(=O)CS(=O)(=O)Cc2nc(-c3cccc(OC)c3)oc2C)cc1	84	2	i	nt
O=C(NCCCN1CCCC1)c1ccc2c(c1)N(Cc1ccc(F)cc1)C(=O)c1ccccc1S2=O (stereo unspecified)	100	-3	i	nt
O=C(CCN1CCN(c2ccc([N+](=O)[O-])cc2)CC1)c1ccc(Cl)cc1	95	84*	i	-8
CCOC(=O)C1=CN(CC)S(=O)(=O)NC1c1ccc2ccccc2c1 (stereo unspecified)	96	-2	i	nt
O=C(NCc1ccc(F)cc1)c1cc(-c2cccs2)on1	96	-2	i	nt
CCN(CC)CCCNC(=S)N1CCN(c2nc(-c3ccccc3)cs2)CC1	99	83*	i	-3
Cc1c(C(=O)N2C[C@@H](C)O[C@@H](C)C2)oc2c(F)cccc12	98	-5	i	nt
COc1cc(F)ccc1-c1csc(C(O)c2ccc(F)c(F)c2)n1 (stereo unspecified)	96	-2	i	nt
O=C(NC(=S)Nc1ccccc1)c1cncc(C#Cc2ccccc2)c1	94	-8	i	nt
Cc1sc2ncn(CC(=O)N3CCN(c4ccccn4)CC3)c(=O)c2c1S(=O)(=O)N1CCC(C)CC1	87	4	i	nt
CC(=O)c1ccc(-c2ccc(C(=O)N(C)Cc3nc4ccccc4c(=O)[nH]3)o2)cc1	92	-1	i	nt
CCN(CC)C(=O)c1cn(-c2cccc(OC)c2)c(=O)c2ccccc12	97	4	i	nt
CCc1c(C)nc2ncnn2c1NCCc1ccc(OC)c(OC)c1	87	0	i	nt
O=C1/C(=C\c2cccc(O)c2)SC(=S)N1Cc1ccccc1	103	-8	i	nt
COc1cc(Sc2ccc(C)cc2)c(OC)cc1N	103	94*	i	-12
SMILES	ABCB6 inh MLPCN	Granule exo inh	Myeloid diff MLP	Granule exo CP1
COc1ccccc1NC(=O)CNC(c1ccccc1)c1ccccc1	95	77*	i	-12
Cn1c(COc2ccccc2O)[n+](C)c2ccccc21	100	-16	i	nt
Cc1cc(NC(=O)CS(=O)(=O)c2cn(Cc3cccc(Br)c3)c3ccccc23)no1	101	4	i	nt
Oc1ccc(C[C@H]2CNC(=S)N2CC2CCCN2C[C@H](Cc2ccc(O)cc2)N2C[C@H](Cc3ccccc3)N(CC3CCCCC3)C2=S)cc1 (stereo partly specified)	99	17	i	nt
COCCNC(=O)CN1C(=O)NC(c2ccccc2)(c2ccccc2)C1=O	87	-7	nt	nt
CC1(c2ccccc2)NC(=O)N(CC(=O)Nc2ccc([N+](=O)[O-])cc2)C1=O (stereo unspecified)	100	14	i	nt
Oc1ccccc1N1CCN(c2ccc3ccccc3n2)CC1	100	66*	i	-14
CCNCC(=O)N1c2ccccc2CCc2ccc(NC(=O)OCC)cc21	95	57*	i	-14
CC(C)CCN1CCC[C@]2(N[C@H](c3ccc(C(F)(F)F)cc3)[C@@H]3C(=O)N(Cc4ccccc4)C(=O)[C@@H]32)C1=O	101	-1	i	nt
C=CCn1c2ccccc2c2nnc(SCCCn3c(=O)[nH]c4ccccc43)nc21	82	67*	i	12
CCOC(=O)Cn1cc(-c2ccccc2)nn1	98	-4	i	nt
